PI5P4K alpha inh – qHTS for Inhibitors of phosphatidylinositol 5-phosphate 4-kinase (PI5P4K); Phosphatidylinositol 5-phosphate 4-kinase type-2 alpha (Homo sapiens), P48426; PI5P4Kalpha enzyme, ADP-Glo luminescence, 60 min; stronger effect = lower value; max response, %; hit rate 1.2% among 330,000; AID 652105, 2013; active means max response of -50% or lower; inconclusive means between -30% and -50%; inactive means -30% or higher; further: value at the top dose of about 77 µM; on the % scale 0 is the no-effect control and ±100 the full control effect
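Compounds were pin-transferred onto PI5P4Kalpha and substrate in HEPES pH 7.4 buffer with EGTA, CHAPS and 5% DMSO. ATP (5 microM final) started the reaction, which ran 60 minutes at room temperature before ADP-Glo detection.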
JMJD2A Tudor inh – qHTS Assay for Inhibitors of JMJD2A-Tudor Domain; Lysine-specific demethylase 4A (Homo sapiens), O75164; AlphaScreen JMJD2A-Tudor / H3K4me3 peptide binding; Potency, µM (highest dose often 114 µM), for the others: top-dose activity change, negative = inhibition, most hits filed as inhibitors; hit rate 4.4% among 390,000; AID 504339, 2011; further: potency means the concentration at half of the fitted maximal effect; on the % scale 0 is the no-effect control and ±100 the full control effect; nearly all actives have a fitted effect of over 50% in size
BAZ2B inh – qHTS Assay for Inhibitors of BAZ2B. Potency, µM (top dose mostly 114 µM), for the others: at the top dose activity change, negative = inhibition, hits mostly inhibitors. hit rate 4.4% among 360,000. AlphaScreen BAZ2B-H3K14Ac peptide displacement; further: potency means the concentration at half of the fitted maximal effect; on the % scale 0 is the no-effect control and ±100 the full control effect; nearly all actives have a fitted effect of over 60% in size
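BAZ2B 50 nM plus b-H3(5-23)K14Ac 50 nM, PBS pH 7.4/0.01% Tween-20, 30 min RT; compound added (max 110 uM), 30 min RT; streptavidin donor/Ni-chelate acceptor beads 10 ug/mL final, 20 min dark; AlphaScreen read.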
HP1b binding inh – HTS for Inhibitors of HP1-beta Chromodomain Interactions with Methylated Histone Tails | hit rate 0.56% among 390,000 | AlphaScreen HP1-beta / biotin-H3K9me3 peptide binding | Potency, µM (titrated, usually from 114 µM), for the others: top-dose activity change, negative = inhibition, usual class: inhibitors | Chromobox protein homolog 1 (Homo sapiens), P83916; further: potency means the concentration at half of the fitted maximal effect; nearly all actives have a fitted effect of over 70% in size
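AlphaScreen: HP1-beta (50 nM) preformed 30 min with biotin-H3(1-18)K9me3 peptide (50 nM) in PBS pH 7.4, 0.01% Tween-20. Compound added for 30 min at RT, then streptavidin donor/nickel chelate acceptor beads (10 ug/mL) for 30 min.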
L3MBTL1 inh – qHTS Assay for the Inhibitors of L3MBTL1. Potency, µM (top dose mostly 57.1 µM), without a hit: at the highest dose activity, negative = inhibition, usual class: inhibitors. hit rate 0.66% among 230,000. AlphaScreen L3MBTL1–H3K9me1 peptide binding. Lethal(3)malignant brain tumor-like protein 1 (Homo sapiens), Q9Y468; further: potency means the concentration at half of the fitted maximal effect; on the % scale 0 is the no-effect control and ±100 the full control effect; nearly all actives have a fitted effect of over 60% in size
Target sequence (Q9Y468 whole entry, looked up): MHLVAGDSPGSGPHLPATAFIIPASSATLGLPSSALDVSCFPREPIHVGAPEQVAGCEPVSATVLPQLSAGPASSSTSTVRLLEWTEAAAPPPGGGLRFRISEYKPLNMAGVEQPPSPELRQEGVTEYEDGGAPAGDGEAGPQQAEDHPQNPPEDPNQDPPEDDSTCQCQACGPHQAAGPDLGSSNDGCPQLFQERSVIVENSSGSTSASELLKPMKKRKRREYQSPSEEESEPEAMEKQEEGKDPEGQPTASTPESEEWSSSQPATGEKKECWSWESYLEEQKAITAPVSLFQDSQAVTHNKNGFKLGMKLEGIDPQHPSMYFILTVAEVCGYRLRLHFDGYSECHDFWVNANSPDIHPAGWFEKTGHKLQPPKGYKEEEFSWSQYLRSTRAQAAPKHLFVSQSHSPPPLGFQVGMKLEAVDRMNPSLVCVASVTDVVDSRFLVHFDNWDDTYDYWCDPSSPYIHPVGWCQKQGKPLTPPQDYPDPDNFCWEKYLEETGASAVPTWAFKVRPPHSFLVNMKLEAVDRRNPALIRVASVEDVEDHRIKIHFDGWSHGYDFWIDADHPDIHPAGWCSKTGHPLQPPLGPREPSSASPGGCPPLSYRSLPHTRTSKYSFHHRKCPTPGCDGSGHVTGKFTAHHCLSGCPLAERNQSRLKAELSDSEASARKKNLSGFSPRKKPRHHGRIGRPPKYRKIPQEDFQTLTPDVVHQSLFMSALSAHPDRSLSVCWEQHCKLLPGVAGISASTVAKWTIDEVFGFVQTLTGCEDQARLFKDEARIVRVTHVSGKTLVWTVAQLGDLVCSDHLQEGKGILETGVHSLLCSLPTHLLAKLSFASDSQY
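L3MBTL1 (50 nM) pre-complexed 30 min with biotinylated H3(1-15)K9me1 peptide (75 nM), then compounds added for 30 min at room temperature; AlphaScreen streptavidin donor/nickel chelate acceptor beads (10 ug/mL final) read after 30 min dark incubation.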
G9a block – qHTS Assay for Inhibitors of Histone Lysine Methyltransferase G9a | G9a H3K9 monomethylation, AlphaScreen, 2 h | Potency, µM (titrated, usually from 102 µM), inactives show top-dose activity, negative = inhibition, hits mostly inhibitors | hit rate 8.8% among 350,000; further: potency means the concentration at half of the fitted maximal effect; on the % scale 0 is the no-effect control and ±100 the full control effect; nearly all actives have a fitted effect of over 75% in size
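Signal arises when biotinylated H3K9 peptide, once monomethylated, bridges streptavidin donor and antibody-captured acceptor beads. Enzyme at 20 nM was preincubated 15 min with test compounds; peptide 500 nM and SAM 20 uM then reacted for 2 h.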
* = called active by the depositor; ? = inconclusive; . = no result given; ! = a repeat was not active; [ ] = remark or other dose. In the library only some 11% were active in any assay of this set; here they are far more common. Unless noted, the call rests on the fitted dose curve; in most records, active means well fitted inhibition curve with a large enough effect; inconclusive means small, poorly fitted or top-dose-only effect; inactive means no such curve, though single readings can be large or run the other way.

SMILES	PI5P4K alpha inh	JMJD2A Tudor inh	BAZ2B inh	HP1b binding inh	L3MBTL1 inh	G9a block
CCNc1nc(NCC)nc(N(CC)C(N)=S)n1	2.7	-10.4%	-24.0%	-3.9%	-15.4%	1.78µM*
COC/C=C/C1=CC2=CC(=O)C(C)(OC(=O)C3CCCC3)C(=O)C2=CO1 (centres undefined)	-65.4*	63.1µM*	56.2µM*	?	.	?
CCOC(=O)C1CCCN(c2nc3c(S(=O)(=O)c4ccc(Br)cc4)nnn3c3ccsc23)C1 (centres undefined)	.	89.1µM*	-9.2%	35.4%	.	-14.8%[59 µM]
COc1ccccc1-c1nccc(N2CCN(C)CC2)n1	.	.	.	.	.	6.2%[0.501 µM]
O=C(NCc1n[nH]c(=S)n1Cc1ccccc1)c1ccccc1	0.7	?	-12.1%	7.6%	5.4%	35.3%
Cc1ccc(CN2CCN(/N=C\C=C\c3ccccc3)CC2)cc1	6.3	39.8µM*	28.2µM*	?	?	35.5µM*
O=C1c2ccccc2C(=O)N1c1noc2ccccc12	.	-5.4%	.	.	.	.
O=C(CCc1ccccc1)NN1C(=O)C2C3C=CC(O3)C2C1=O (centres undefined)	-4.3	-2.3%	-10.8%	46.7%	-12.8%	10µM*
CN(C)c1ccc(C(=O)c2ccc(N(C)C)c(N)c2)cc1N	-1.2	56.2µM*	50.1µM*	?	-16.3%	79.4µM*
O=C(COc1ccc(/C=N/NC(=O)c2ccc(O)cc2)cc1)Nc1cccc([N+](=O)[O-])c1	-10.6	-23.8%	-35.4%	2.6%	20.6%	28.2µM*
COc1cc(C(=O)CCN2CCC(c3ccccc3)C2)cc(OC)c1OC (centres undefined)	-2.5	-28.9%	-33.3%	23.8%	6.8%	3.55µM*
Cc1ccc2c(c1)N(C(=O)N1CCC(C(=O)NC3CCCCCC3)CC1)CC(C)O2 (centres undefined)	.	1.6%	-0.5%	57.3%	.	-0.4%[59 µM]
COc1ccc(CNC(=O)C2CCCN(S(=O)(=O)c3ccc4c(ccn4C)c3)C2)c(OC)c1 (centres undefined)	.	-20.4%	-11.6%	13.7%[57 µM]	.	8.3%[59 µM]
Cc1ccc(N=C2NC(=O)/C(=C\c3cccs3)S2)cc1C	-8.0	?	11.9%	7.9%	17.6%	2.82µM*
Cc1sc2c(c1C)c(=O)n(-c1ccc(Cl)cc1)c(=O)n2Cc1c(F)cccc1Cl	.	-16.7%	3.4%	5.2%	.	-6.3%[59 µM]
Cn1c(=O)c(Nc2ccc(O)cc2)c2c3c(cccc31)C(=O)c1ccccc1-2	?	7.94µM*	6.31µM*	17.8µM*	25.1µM*	12.6µM*
Cc1cc(C)c(S(=O)(=O)Nc2ccc(-c3ccc(N4CCCCC4)nn3)cc2)c(C)c1	.	-30.0%	-14.2%	10.1%[57 µM]	.	-24.3%[59 µM]
COc1ccc(S(=O)(=O)N2CCOCC2)cc1NC(=O)Cc1sc(C)nc1-c1ccc(F)cc1	3.1	-22.1%	3.7%	7.2%	-5.0%	50.1µM*
CCN1CCN(c2cc(C)c3cc(NC(=S)N4CCCC(C)C4)ccc3n2)CC1 (centres undefined)	-6.4	?	-28.5%	-22.2%	.	44.7µM*
COc1ccc(CNc2cc(-c3ccccc3C)ncn2)c(OC)c1	.	.	.	.	.	-1.5%[0.501 µM]
C=CCn1c(CNC(=O)c2cccs2)nnc1SCC(=O)c1ccc(Br)cc1	.	-33.3%	-13.9%	21.7%	-4.7%	-2.9%[59 µM]
Cc1nonc1OCCNc1ccc([N+](=O)[O-])cc1[N+](=O)[O-]	15.9	?	-13.9%	-13.3%	-1.4%	-13.3%[59 µM]
O=C(N/N=C\c1ccccn1)c1cccc(C(=O)N/N=C\c2ccccn2)n1	-5.8	-16.8%	.	22.5%	.	.
CCN(C(=O)C(=O)Nc1ccc2nc3n(c(=O)c2c1)CCCCC3)c1ccc(F)cc1	.	-17.4%	2.1%	19.8%	.	2.4%[59 µM]
CC(=O)Nc1ccc(NC(=O)COC(=O)c2ccc(S(=O)(=O)NCc3ccco3)cc2)cc1	-2.0	-3.4%	.	17.1%[57 µM]	1.0%	.
SMILES	PI5P4K alpha inh	JMJD2A Tudor inh	BAZ2B inh	HP1b binding inh	L3MBTL1 inh	G9a block
CC(C)(C)c1ccc(OCCC(=O)OCC(=O)NC2CC2)cc1	2.4	9.5%	-2.4%	27.9%	2.8%	23.1%[12.7 µM]
CC(C)(C)C(=O)NNC(=O)c1cc(C(C)(C)C)nn1Cc1ccccc1	3.8	1.1%	-12.0%	23.5%	.	-5.6%
C/C=C/C=C/C(=O)N1CC2(CC(c3cccc(NC(=O)/C=C/C)c3)=NO2)C[C@@H]1C(N)=O (some centres undefined)	-50.5*	-30.3%	-1.6%	14.2%	.	?
O=C(O)c1cc(=O)cc(C(=O)O)[nH]1	.	-9.6%	-38.0%	44.1%	6.3%[11.4 µM]	1.68µM*!
CCCCCC1C(=O)N2C=C(c3ccccc3)c3ccccc3N2C1=O (centres undefined)	2.4	56.2µM*	.	?	.	.
CCOc1ccc(CNC(=O)C2CCCN(S(=O)(=O)c3ccc4c(ccn4C)c3)C2)cc1 (centres undefined)	.	-4.5%	1.3%	24.8%[57 µM]	.	-2.0%[59 µM]
CC(=O)N1CCc2cc(C(=O)CN3CCN(c4ccccc4F)CC3)ccc21	-8.2	-19.7%	-33.9%	36.4%	.	14.1µM*
Cc1cc(C)nc(Sc2nc(Cl)nc(N(c3ccccc3)c3ccccc3)n2)n1	-27.5	6.31µM*	?	40.7%	.	?
O=C(Cc1c[nH]c2ccccc12)NCc1ccco1	4.0	-17.9%	50.1µM*	8.2%	-10.6%	?
COc1ccc(C(=O)Nc2ccc(Cn3ccnc3)cc2)cc1OC	-9.4	-8.2%	-36.6%	36.9%	4.5%	1.3%
COc1ccc(OC)c(C(c2c(O)nc(SC)[nH]c2=O)c2c(O)nc(SC)[nH]c2=O)c1	?	-13.8%	-2.3%	23.2%	-2.9%	50.1µM*
Cc1cccc(N(Cc2cc(=O)[nH]c3ccccc23)C(=O)CCl)c1	-15.6	56.2µM*	-16.9%	-2.5%	.	5.62µM*
N#C/C(=C/c1ccc(O)c(O)c1)c1nc2ccccc2[nH]1	?	28.2µM*	7.94µM*	?	.	11.2µM*
Cc1nonc1CN(C)C(=O)CC1C(=O)NCCN1Cc1cccc(C(F)(F)F)c1 (centres undefined)	8.2	-16.1%	-8.1%	43.8%	7.3%	50.1µM*
O=C(CSc1ccc2c(c1)OCCO2)N1CCN(c2ccccc2)CC1	-0.6	-10.4%	-18.8%	28.4%	-8.4%	?
NC(=O)c1ccc([N+](=O)[O-])cc1SCc1ccccc1	?	-29.2%	?	17.3%	-14.0%	39.8µM*

Source: PubChem BioAssay
